Screening data deposited in PubChem by National Center for Advancing Translational Sciences (NCATS).
Only some compounds are listed: those with a hit (about 4.4% of all), similar ones and a draw of the others.
D1 antag = blocks dopamine activation of the human D1 receptor; 360,000 tested, 3.2% active; activity change, negative = inhibition, % at 10 µM; P21728; HEK293 TREx D1 cells, calcium flux, dopamine EC80; active compounds read low; in the data active means activity change below about -30%; further: on the % scale 0 is the no-effect control and ±100 the full control effect
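Cells carrying a force-coupled, tetracycline-inducible human D1 receptor report calcium flux. Each well gets a 10 s baseline, compound with 180 s monitoring, then an EC80 dopamine stimulus with a second 180 s kinetic read.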
D1 potentiator = human D1 dopamine receptor positive modulation. AID 504651. HEK293 TREx D1 cells, calcium flux, dopamine EC20 potentiation. 360,000 tested, 0.036% active. P21728. potentiation, % at 10 µM; in the data active means potentiation above about 30%; further: 0% is about no effect
D1 ag = activates the human D1 dopamine receptor; HEK293 T-REx D1 cells, calcium flux, agonist mode; activation, % at 2 µM; 360,000 tested, 1% active; further: 0% is about no effect
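Tetracycline-induced HEK293 TREx D1 cells, force-coupled to calcium signalling, were dye-loaded with a no-wash calcium kit. Compound was pin-added after a 10 s baseline. Fluorescence was read kinetically at 1 cycle/s for 180 s, with calcium rises flagged as agonism.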
TRHR enhancer = allosterically enhances the human TRH receptor | 360,000 tested, 0.66% active | TRHR cells, fluo-8 calcium fluorescence, EC20 TRH enhancement | P34981 | AID 493056 | enhancement, % at 2 µM; in the data active means enhancement above about 30%; further: 0% is about no effect
Target sequence (P34981 whole entry, looked up): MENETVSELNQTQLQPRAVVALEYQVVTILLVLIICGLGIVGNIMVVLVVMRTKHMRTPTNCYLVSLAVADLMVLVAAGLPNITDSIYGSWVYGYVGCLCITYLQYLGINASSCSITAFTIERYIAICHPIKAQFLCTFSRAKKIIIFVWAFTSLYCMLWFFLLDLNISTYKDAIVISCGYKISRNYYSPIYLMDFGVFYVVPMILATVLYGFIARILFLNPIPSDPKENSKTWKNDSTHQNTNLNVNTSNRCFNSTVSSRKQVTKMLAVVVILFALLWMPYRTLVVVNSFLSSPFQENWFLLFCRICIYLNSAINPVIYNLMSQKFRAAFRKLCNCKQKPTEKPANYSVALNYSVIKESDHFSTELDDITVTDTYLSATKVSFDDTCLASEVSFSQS
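TRHR-expressing cells loaded with fluo-8 calcium dye were read kinetically (ex 480/em 530) during compound addition, then stimulated with an EC20 of TRH (10 nM final). Enhancement of the Gq-mediated intracellular calcium response was scored.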
TRHR ag = activates the human TRH receptor | P34981 | TRHR cells, calcium flux fluo-8, FDSS agonist mode | activation, % at 2 µM | 360,000 tested, 0.18% active; further: 0% is about no effect
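TRHR-expressing cells loaded with fluo-8 calcium dye; 23 nL library compound pin-transferred, kinetic FDSS fluorescence (Ex 480/Em 530) recorded about 180 s for agonist-induced calcium release, before a 10 nM TRH EC20 addition for potentiator mode.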
USP1-UAF1 inh = inhibitors of human USP1/UAF1 deubiquitinase; O94782; recombinant USP1/UAF1, Ub-Rhodamine cleavage fluorescence; Potency, µM (highest dose often 57.1 µM), for the others: top-dose activity change, negative = inhibition, most hits filed as inhibitors; 390,000 tested, 0.23% active; AID 743255; active means well fitted inhibition curve with a large enough effect; inconclusive means small, poorly fitted or top-dose-only effect; inactive means no such curve, though single readings can be large or run the other way; further: potency means the concentration at half of the fitted maximal effect; on the % scale 0 is the no-effect control and ±100 the full control effect; nearly all actives have a fitted effect of over 60% in size
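High-throughput fluorogenic screen: 1nM USP1/UAF1 complex, Ub-Rho substrate 150nM final, 50mM HEPES pH 7.8 with 0.5mM EDTA, 0.1 mg/ml BSA, 1mM TCEP and 0.01% Tween-20.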
The depositor's hits bear a star; i = inactive; ? = inconclusive; . = no result given; ! = a repeat was not active. Unless noted, no stated cut-off is given here; in the data, active means activation above about 30%; inactive means the rest.

SMILES	D1 antag	D1 potentiator	D1 ag	TRHR enhancer	TRHR ag	USP1-UAF1 inh
O=C(Nc1cccc(O)c1)c1cc(-c2cccs2)on1	-38*	-8	9	9	1	-18%
C=CCn1c(O)c(N=Nc2ccccc2O)c2ccccc21	1	-3	41*	-2	12	108%
O=C(CCCCCCN1C(=O)c2ccccc2C1=O)N1CCC(c2ccccc2)C1 (configuration not stated)	-44*	-11	23	4	0	-10%
CN(C)c1nc(C#N)nc(N(C)C)n1	-2	-4	-2	33*	0	-14%
O=C(C1CCN(S(=O)(=O)c2cccc3nonc23)CC1)N1CCN(c2ccccc2F)CC1	-37*	-2	-1	-5	-1	-29%
CC(C)Cn1cc(C(=O)NCCCN2CCC(C)CC2)c2c3ccccc3n(C)c2c1=O	.	.	.	.	.	-6%
O=C(NN=c1c(=O)c2ccccc2c1=O)c1ccccc1	-7	0	-1	0	0	32µM*
O=C(Cn1c(=O)ccc2cc(S(=O)(=O)N3CCCC3)ccc21)NCc1ccc(F)cc1	-2	-4	0	0	0	?
CCSc1ccc2c(c1)N(CCCN1CCN(C)CC1)c1ccccc1S2	-91*	-5	19	4	1	13%
CCOc1cc(NC(=S)Nc2ccc(Cl)cc2)c(OCC)cc1NC(C)=O	-40*	1	9	8	0	-4%
Nc1cc(-c2ccncc2)c[nH]c1=O	-5	0	13	3	1	40µM*
NC(=O)C1CCN(c2nc(-c3ccc(Br)cc3)cs2)CC1	-46*!	-2	1	2	0	-16%
COc1ccc(-c2cc(C(=O)N/N=C(\C)c3cccnc3)c3ccccc3n2)cc1	-58*	-3	0	9	-1	-23%
CCOC(=O)Nc1ccc2nc(Sc3ccc(Cl)cc3)sc2c1	-34*	-6	7	-7	0	-15%
Cc1c(C(=O)N(C)c2cccc(C(F)(F)F)c2)sc2nc3n(c(=O)c12)CCCCC3	4	1	9	10	6	-19%
O=C(Cn1c(NCCO)nc2ccccc21)N1CCN(Cc2ccccc2)CC1	-41*	-1	1	2	0	?
Cc1ccc(Cl)cc1NC(=O)Cn1c(=O)n(CCC(=O)N2CCc3ccccc3C2)c(=O)c2ccccc21	3	4	-3	24	-1	-21%
NS(=O)(=O)c1ccc(NCc2ccccc2OCc2ccc(F)cc2)cc1	-28	-2	6	-10	0	1%
CC(C)C(NC(=O)c1ccccc1F)C(=O)OCC(=O)c1ccc(F)cc1 (configuration not stated)	-32*	-13	5	-6	2	-9%
O=C(c1ccc(OC2CCN(CCc3ccccc3)CC2)cc1)N1CCC(CO)CC1	-44*	-14	14	3	-1	-19%
COC(=O)CC1C(=O)NCCN1C(=S)Nc1ccc(F)cc1 (configuration not stated)	-37*	-5	2	-3	0	-21%
Fc1ccc(N2CCN(c3nc4ccccc4c4nc(-c5cccnc5)nn34)CC2)cc1	-24	-7	2	0	0	-18%
CC(=O)c1ccc(NS(=O)(=O)c2ccc(CC(C)C)cc2)cc1	1	-17	40*	-4	0	-16%
CCOC(=O)c1c(C)c(-c2ccccc2)n(CC(=O)NCCc2cccc(C)c2)c1C	15	-5	2	-7	0	?
CN(C)Cc1ccccc1Sc1ccc(O)cc1O	-25	-2	8	30*	0	-8%
SMILES	D1 antag	D1 potentiator	D1 ag	TRHR enhancer	TRHR ag	USP1-UAF1 inh
COc1ccc(N=C(N)SCc2ccccn2)cc1	-43*	-10	21	-8	14	-18%
O=C(NCCc1ccc(F)cc1)c1cccc2c1C(=O)c1ccc(N3CCC(Cc4ccccc4)CC3)cc1S2(=O)=O	.	.	.	.	.	i
COc1ccc(N2C(N)=NC(N)=NC2(C)C)cc1	-3	0	1	1	-1	-11%
Cc1cc(=O)[nH]c2c(C)c(N)ccc12	7	3	3	3	0	-25%
CC(=O)Nc1ccc(S(=O)(=O)Oc2cccc(N3C(=O)C4CC=CCC4C3=O)c2)cc1 (configuration not stated)	-15	0	13	-7	0	-29%
COC(=O)c1ccc(NC(=O)c2cccc(N3C(=O)C4C5C=CC(C6CC56)C4C3=O)c2)cc1 (configuration not stated)	13	0	7	-2	1	-21%
COc1ccccc1C(=O)Nc1ccc(S(=O)(=O)N2CCN(C)CC2)cc1	.	.	.	.	.	-1%
COc1ccc(S(=O)(=O)NCc2cccnc2)cc1Br	-32*	-6	15	-2	0	-5%
CCOc1ccc(S(=O)(=O)N2CCC(c3ccncc3)CC2)cc1	-17	-3	10	-7	-1	-2%
c1cncc(CSc2ccc(-c3ccc4c(c3)OCO4)nn2)c1	-39*	-3	6	2	-1	-13%
O=C(O)c1ccc(CNCc2cccc(Cl)c2)cc1	-24	-5	7	-3	0	-8%
COc1ccc(C(C)NC(=O)C23CC4CC(CC(C4)C2)C3)cc1OC (configuration not stated)	2	12	0	-4	0	-9%
CC(=O)Nc1cccc2c1C(=O)N(c1ccccc1C)C2=O	-5	-2	0	-1	0	-7%
CCOc1ccc(NC(=O)NCCN2CCN(c3ccccc3F)CC2)cc1	-61*!	-23	4	10	0	-20%
Cc1ccc(OCC(=O)NCCCNC(=O)c2ccc(C)nc2)cc1	7	1	0	3	0	-2%
